According to PubChem BioAssay AID1345085 (National Center for Advancing Translational Sciences (NCATS), 2018):
Records with an inconclusive call do not appear. Values without a mark were called inactive. The source made the active and inactive calls. The call rests on the fitted dose curve; in most records, active means well fitted cell-killing curve with a large enough effect; inconclusive means small, poorly fitted or top-dose-only effect, or effect the other way; inactive means no such curve, though single readings can be large or run the other way.

tested on: Es-2; test: Confirmatory qHTS for gynecologic anti-cancer compounds from libraries of approved drugs and bioactive compounds; conditions: gynecologic cancer cell panel viability, ATPlite luminescence, 48 h; series mostly up to 57.6 µM; activity change, negative = viability loss: at the top concentration; further: nearly all actives have a fitted effect of over 55% in size
Description: National Center for Advancing Translational Sciences [NCATS] Assay Overview: Chemotherapeutic drug responses vary from cancer to cancer and from patient to patient. These variations could be caused by a number of factors including patient genomic background, tumor mutations, tumor heterogeneity, and aspects of drug treatment. Chemotherapeutic drug resistance is also a common issue and can lead to ineffective treatment and patient death. Here we have profiled the cell killing effects of thousands of compounds to characterize the responses in three gynecological cancers, identify cancer-selective compounds, and understand the diversity of responses to these compounds from pan-cancer suppressors to single cell line selective compounds. In this assay, we screened a 7,914 compound drug library that included approved drug and bioactive compounds in six ovarian, three cervical, and two placental cancer cell lines using the ATPlite assay for cell viability. ATPlite is a luminescence based assay reliant on the conversion of a luciferase substrate to light in the presence of ATP. As a cytotoxic compound will suppress growth and decrease the number of cells, the concentration of ATP will decrease, and less light signal will be detected in the well. Hits were selected from the primary screen for follow-up confirmation. For the confirmation screens, the ovarian cancer cell lines included CAOV-3, SK-OV-3, SW 626, ES-2, PA-1, and TOV-21G. The cervical cancer cell lines included HeLa, Ca Ski, and C-33 A. The placental cancer cell lines included JEG-3 and JAR. HEK 293T cells were used as the control cell line to determine the selectivity index. The ATPlite assay was used to determine the IC50 values.
Assay Protocol Summary: 1,000 cells in 4 uL of media were dispensed into white, solid bottom 1536-well plates using a Multidrop Combi (Thermo Scientific). The Assay plates were incubated for 16 hours at 37 C with 5% CO2 in assay plates, followed by the addition of 23 nL of DMSO or drug dissolved in DMSO. . Each compound was assayed in 11 concentrations (1:3 dilution) from 57.5 uM to 0.977 nM, using the automated Wako 1536 Pin Tool workstation and incubated at 37 C with 5% CO2 48 hours. 4 uL of ATPlite, the ATP monitoring reagent, was then added to the each well of the assay plates using the Multidrop Combi reagent dispenser followed by incubation for 15 minutes at room temperature. The resulting luminescence was measured using the ViewLux plate reader.
On the % scale 0 is the no-effect control and ±100 the full control effect; potency means the concentration at half of the fitted maximal effect.

Question: CCOc1ccccc1-n1c(C(C)N2CCN(C(=O)COc3ccc(Cl)cc3)CC2)nc2ccccc2c1=O (centres undefined) was tested. Which Potency did it give?
Answer: The Potency was 3.43 µM (active).

Question: For C[C@]12CC[C@H]3[C@@H](CCC4=CC(=O)CC[C@@H]43)[C@@H]1CC[C@@H]2OC(=O)CCc1ccccc1, which “activity change, negative = viability loss” value is on record?
Answer: The value was -4.17%.

Question: Which Potency does the source give for C/C=C(/C)C(=O)O[C@H]1C(C)=C2[C@H]([C@@H]1OC(=O)CCCCCCC)[C@@](C)(OC(C)=O)C[C@H](OC(=O)CCC)[C@@]1(O)[C@H]2OC(=O)[C@@]1(C)O here?
Answer: The Potency was 27.3 µM (active).

Question: CCNC(=O)C[C@@H]1N=C(c2ccc(Cl)cc2)c2cc(OC)ccc2-n2c(C)nnc21 was tested. Which Potency did it give?
Answer: Its Potency is 24.3 µM (active).

Question: Which “activity change, negative = viability loss” value does the source give for O=C(O)Cc1ccccc1 here?
Answer: Its value is 20.5%.

Question: For C[C@H]1CCC/C=C/C2C[C@H](O)C[C@H]2[C@H](O)/C=C/C(=O)O1 (some centres undefined), which Potency is on record?
Answer: The Potency was 0.485 µM (active).

Question: With CCC(=O)O[C@H]1CC[C@H]2[C@@H]3CCC4=CC(=O)CC[C@]4(C)[C@H]3CC[C@]12C as the molecule, how does the “activity change, negative = viability loss” value read?
Answer: Its value is 5.91%.

Question: C=C(C)[C@H]1Cc2c(ccc3c2O[C@@H]2COc4cc(OC)c(OC)cc4[C@@H]2C3=O)O1 was tested. Which Potency did it give?
Answer: The Potency was 0.685 µM (active).

Question: For CCN1CCN(C(=O)Cc2ccc(Nc3ncc(F)c(Nc4ccc(C(=O)Nc5ccccc5Cl)cc4)n3)cc2)CC1, which “activity change, negative = viability loss” value is on record?
Answer: The value was -8.79%.
